Source: PubChem
Rows were chosen to be rich in hits. Some 6.6% of all compounds tested hit in one or more screens of this group.
MPTP inh: blocks calcium-induced mitochondrial swelling | isolated mouse mitochondria, Ca2+ swelling absorbance, 30 min | AID 602449 | hit rate 1.4% among 360,000 | inhibition, % at 10 µM;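 active means inhibition of 50% or more, scaled per plate between neutral and stimulator controls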;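 further: 0% = DMSO wells given calcium and 100% = 1 mM EGTA wells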
CSC inhib: blocks cancer stem cells | cancer stem cell-like cells viability, luminescence | inhibition, % at 7.5 µM | hit rate 1.1% among 300,000 | AID 2717; in the data active means inhibition above about 75%; tested in HMLE shEcad cells
Beta apoptosis: beta cell apoptosis inhibition; INS-1E cytokine-induced death, ATP luminescence, 48 h; percent of positive-control rescue, neutral wells zero; protection from apoptosis, % (no concentration beside the values); hit rate 0.8% among 300,000; AID 435005;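 active means Every replicate reaches about 75%, or at least half do and their mean reaches it too, limit read from the data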;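 further: 0% = cytokine-treated negative control wells and 100% = positive control rescue; higher means more ATP so stronger rescue from cytokine killing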
Mdm2 MdmX PPI: disrupts the human Mdm2-MdmX interaction | O15151+Q00987 | SaOS-2 split-luciferase Mdm2/MdmX complementation, luminescence | inhibition, % at 8 µM | hit rate 3% among 330,000 | AID 485346;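 active means inhibition of at least 50% at 8 µM in the primary screen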
GRIN3A LBD mod: modulators (binders) of human NR3A ligand-binding domain; NR3A LBD differential scanning fluorimetry, Tm shift; 0% = protein alone, 100% = glycine-bound protein; Tm shift relative to glycine control, % at 25 µM; hit rate 2.5% among 340,000; AID 1259313;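 active means melting temperature shift of at least 10% of the positive control shift, at one fixed dose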
Gli-Sufu antag: antagonists of Gli-Sufu signaling | Sufu-KO-LIGHT fibroblasts, Gli luciferase reporter luminescence | inhibition, % at 5 µM | hit rate 0.74% among 340,000 | AID 588413;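 active means inhibition above about 55%, limit read from the data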;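 further: 0% = DMSO-treated cells and 100% = wells with medium but no cells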
An asterisk follows results filed as active; . = no result given.

SMILES	MPTP inh	CSC inhib	Beta apoptosis	Mdm2 MdmX PPI	GRIN3A LBD mod	Gli-Sufu antag
O=S(=O)(c1ccc(=S)[nH]c1)N1CCN(Cc2ccccc2)CC1	-4.1	-4.5	-4.7	10.6	1.8	18.8
CCCCN1CC(N2CCN(C(=O)c3ccco3)CC2)CS1(=O)=O (stereo unspecified)	0.3	.	.	.	.	.
CN(C)C(=O)CCc1ccc2c3c([nH]c2c1)[C@]1(CCc2ccccc2)[C@@H](C(=O)N2CCCCC2)C[C@H](CC(=O)NCc2cccc(C(F)(F)F)c2)C(=O)N1CC3	-3.5	.	.	48.1	15.2*	39.8
CCOc1ccc(CCN2C(=S)N([C@@H](CC(C)C)CN3CCCC3CN3C(=S)NC[C@@H]3Cc3ccc(O)cc3)C[C@@H]2CC(C)C)cc1 (stereo partly specified)	1.2	.	.	.	11.9*	-2.7
O=C(Nc1ccon1)Nc1cc(Cl)ccc1Cl	0.1	-2.6	6.4	15.6	-10.1	-5.2
COc1ccc(-c2cn3cc(C(F)(F)F)cc(Cl)c3n2)cc1	9.7	127.2*	-2.4	-299.4	-4.9	-98.5
CCN1CCN(Cc2ccc(NC(=O)c3ccc(C)c(NC(=O)c4cncc(-c5cccs5)c4)c3)cc2C(F)(F)F)CC1	5.7	.	.	.	-0.8	72.3*
Oc1ccc(C[C@H]2CNC(=S)N2CC2CCCN2C[C@H](Cc2ccccc2)N2C[C@H](Cc3ccc(O)cc3)N(CCc3ccccc3)C2=S)cc1 (stereo partly specified)	0.8	.	.	.	30.5*	25.4
COc1ccc(CCC(N)=O)cc1OC	2.0	-9.2	-5.7	6.5	-5.1	-7.5
Cc1c(C(c2cccc([N+](=O)[O-])c2O)c2c(C)n(C)n(-c3ccccc3)c2=O)c(=O)n(-c2ccccc2)n1C	-4.5	0.5	-1.5	30.8	2.6	0.7
Nc1nonc1-n1nnc(C(=O)N/N=C/c2ccc(OCc3ccccc3)cc2)c1CN1CCCCC1	-0.1	-2.1	8.5	-22.0	18.4*	1.6
CCN1CCN(S(=O)(=O)c2c[nH]c(C(=O)OC)c2)CC1	-1.1	-9.0	-0.2	2.7	-1.4	-2.9
Cc1cc2cc(CNC(=S)Nc3ccc(OC(F)(F)F)cc3)ccc2[nH]1	3.1	29.7	.	0.8	12.4*	8.1
O=C(NC1CCSc2ccccc21)c1cc([N+](=O)[O-])ccc1N1CCOCC1 (stereo unspecified)	-1.6	-9.0	.	-1.9	-2.1	9.2
Cc1cccc(C)c1OCc1cc(C(=O)N2CCNC(=O)C2)no1	-1.0	11.1	0.2	-1.2	-1.0	-6.2
Cc1cc(C)c(NC(=O)CN2CCC(NC(=O)NC3CCCCC3)CC2)c(C)c1	.	-9.3	-3.6	4.7	.	.
Cc1c(N/N=C(\C#N)C(=O)c2ccc(Cl)cc2)c(=O)n(-c2ccccc2)n1C	9.8	26.1	76.0*	.	-5.7	49.3
Cc1ccc(N2CCN(c3ccc(C)cc3)C2c2cccnc2)cc1	1.9	0.9	-4.9	6.6	0.9	9.3
Cc1ccc(C(=O)N2CCN(c3ccc(NC(=O)c4cccnc4)cc3)CC2)cc1	-0.8	11.8	9.2	20.4	-0.4	-5.8
Cc1ccc([N+](=O)[O-])cc1CN1CCN(c2ncc(Cc3ccccc3)cn2)CC1	2.3	.	.	.	.	.
O=C(c1ccncc1)N1N=C(c2ccc(Br)cc2)CC1c1ccccc1O (stereo unspecified)	-0.6	16.8	3.5	42.8	-10.3	-19.2
COc1ccccc1/C=N/NC(=O)CSc1ccc2ccccc2n1	1.3	30.7	1.7	12.0	0.6	-32.0
C[C@H](CO)N1C[C@H](C)[C@@H](CN(C)C(=O)Nc2ccc3c(c2)OCO3)Oc2ccc(NC(=O)Nc3ccc(C(F)(F)F)cc3)cc2C1=O	-0.1	5.3	-2.2	-15.4	10.9*	-11.1
COc1ccc(C(=O)/C=C\c2ccc(NC(=O)c3cccs3)cc2)cc1	16.9	15.6	13.9	34.7	23.0*	-8.6
O=C(Nc1nc2ccccc2s1)Nc1ccc([N+](=O)[O-])cc1Cl	.	9.8	8.8	42.1	.	.
SMILES	MPTP inh	CSC inhib	Beta apoptosis	Mdm2 MdmX PPI	GRIN3A LBD mod	Gli-Sufu antag
COCCNCCCOc1ccc(Cl)cc1Br	-0.8	4.3	-6.0	-11.8	-1.2	5.1
Cc1nc(-c2ccccn2)sc1C(=O)Nc1ccc(Cl)c(Cl)c1	16.4	25.3	0.2	-48.4	25.6*	-43.6
Cc1ccc(Cl)cc1NC(=O)c1ccc(Cn2cc(Cl)cn2)cc1	-1.4	100.2*	3.2	24.7	-2.9	.
COc1ccc(-c2sc3ccccc3c2C#Cc2cncn2C)cc1	0.6	137.7*	6.8	38.2	-16.4	-1.0
Cc1cccc(CN2CCC(C(=O)Nc3cccc(-c4cccc(F)c4)c3)CC2)n1	1.5	-11.3	2.4	38.3	-1.4	20.1
CC(C)(C)c1ccc(OCCOc2ccc(C(C)(C)C)cc2NC=O)c(NC=O)c1	14.1	.	.	31.7	-12.8	8.8
Nc1n[nH]c(=S)n1/N=C1/C(=O)Nc2ccccc21	-2.6	.	.	.	26.3*	-1.4
O=[N+]([O-])c1cccc(N/N=C/c2cccc(O)c2O)c1	-3.4	36.9	12.0	24.3	21.0*	22.4
Cc1ccc(S(=O)(=O)c2c(C)nn(C(C)(C)C)c2OC(=O)c2cccs2)cc1	-0.4	84.2*	-10.6	42.3	1.8	16.8
CCCc1c(C)c2ccc(OCC(C)=O)cc2oc1=O	-2.3	2.2	1.4	-12.6	11.7*	-59.4
Cc1nc(Cl)cc(N/N=C/c2ccc(O)cc2O)n1	1.9	7.2	14.7	31.9	18.9*	19.3
NS(=O)(=O)c1ccc(Nc2nc(-c3cccc([N+](=O)[O-])c3)cs2)cc1	1.1	-2.1	19.4	-1.4	16.5*	-7.5
CNC(=S)N(Cc1ccc2c(c1)OCO2)C1CC(=O)N(c2ccc(F)cc2)C1=O (stereo unspecified)	0.5	7.0	-13.8	16.7	22.3*	1.2
COCc1cc(=O)c2ccccc2o1	1.4	.	0.3	13.0	-2.7	-2.1
Cc1cccc(NC(=O)Cn2ccn(-c3ccc4c(c3)OCCO4)c(=O)c2=O)c1	0.0	-2.3	-4.6	14.1	-0.6	-4.8
Cc1ccc(Nc2nc3ccccc3s2)cc1	1.6	7.6	-10.1	-268.4	22.0*	-71.2
CN(C)S(=O)(=O)c1cc(NC(=O)COC(=O)Cc2ccc(Br)cc2)ccc1Cl	8.2	13.9	-6.2	8.2	14.6*	1.2
COc1ccc(C(=O)/C=C/Nc2cccc(O)c2)cc1	7.7	19.9	-4.9	-192.6	18.8*	-66.7
Cc1ccc(S(=O)(=O)Nc2ccc(NC(=O)c3c(F)c(F)c(F)c(F)c3F)cc2)cc1	1.5	24.5	5.1	8.1	15.4*	4.1
CCN1C/C(=C/c2cccc([N+](=O)[O-])c2)C(=O)/C(=C/c2cccc([N+](=O)[O-])c2)C1	-0.1	84.8*	97.9*	.	-6.0	58.3*
Cc1ccc(-c2nc(SCC(=O)Nc3cc(S(=O)(=O)N4CCCCC4)ccc3Cl)n[nH]2)cc1	1.1	12.5	2.4	22.4	11.8*	1.1
Nc1ccc2c(c1)C(=O)c1ccccc1-2	3.2	-7.3	4.8	32.2	-1.0	-1.0
Cc1ccc(/C=C/C(=O)Nc2ccc(Oc3ccccc3)cc2)o1	17.4	88.3*	-0.8	.	1.4	-10.5
O=C1C2CC=CCC2C(=O)N1c1ccc(NCCc2ccccc2)c([N+](=O)[O-])c1 (stereo unspecified)	4.2	80.0*	-10.5	-4.2	0.6	-6.1
COc1cc(S(=O)(=O)N2CCN(Cc3ccccc3)CC2)ccc1Br	-2.2	-1.0	6.7	12.4	-2.1	4.4
